In all, about 16,000 compounds went through this assay and about 5,800 (36%) were called active. Another 23% or so got no clear call; they are omitted. Calls follow the shape of the dose curve; as a rule, active = well fitted curve in the direction sought with a large enough effect; inconclusive = small, poorly fitted or top-dose-only effect, or effect the other way; inactive = no such curve, though single readings can be large or run the other way. The list shows a part of the results.

Here are results for 57 compounds from PubChem BioAssay AID1851 (National Center for Advancing Translational Sciences (NCATS), 2009).
% is scaled to controls: 0 for no effect and ±100 for the full control effect.

Chain of Cytochrome P450 2C19 (Homo sapiens) (P33261 whole entry, looked up): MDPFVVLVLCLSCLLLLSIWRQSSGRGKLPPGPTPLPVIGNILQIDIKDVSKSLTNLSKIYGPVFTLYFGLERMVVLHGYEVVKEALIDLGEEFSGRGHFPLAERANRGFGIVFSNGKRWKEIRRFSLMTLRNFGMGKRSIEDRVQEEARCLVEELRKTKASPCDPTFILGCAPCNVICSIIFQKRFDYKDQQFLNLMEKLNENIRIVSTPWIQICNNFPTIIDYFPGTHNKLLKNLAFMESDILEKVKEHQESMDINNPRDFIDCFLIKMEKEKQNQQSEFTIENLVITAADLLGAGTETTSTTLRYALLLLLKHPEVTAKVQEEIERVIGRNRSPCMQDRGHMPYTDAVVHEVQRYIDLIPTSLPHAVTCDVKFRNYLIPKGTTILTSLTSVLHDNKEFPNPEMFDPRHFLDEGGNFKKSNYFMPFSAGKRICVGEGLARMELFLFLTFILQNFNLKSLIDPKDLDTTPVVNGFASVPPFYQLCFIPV

The assay concerns the target Cytochrome P450 2C19 (Homo sapiens) (UniProt P33261). Description: Cytochrome panel assay with activity outcomes. Conditions: recombinant CYP, pro-luciferin dealkylation, luminescence, p450-cyp2c19; series mostly up to 57.1 µM; activity, negative = inhibition: at the top concentration.
Turning to `C#CCCCO/N=C1/C[C@@H](O)[C@@H](O)[C@@H]2[C@@H]3C(=O)N(CC)C(=O)[C@H]3CC[C@@H]12`, the activity, negative = inhibition was -28.6% [at 11.4 µM] (inactive).

As to `CON(C)C(=O)c1nnc2c(n1)[nH]c1ccccc12`, the activity, negative = inhibition is -38.3% [at 11.4 µM] (inactive).

Usually AC50 stands for the concentration giving half of the maximal activity seen. For the compound `O=C(Oc1ccccc1)N1CCC2(CCCN(c3ccccn3)C2)CC1`, the AC50 is 7.94 µM (active).

With `CCOc1ccc(N=C2NC(=O)C(CC(=O)O)S2)cc1` (configuration not stated), the “activity, negative = inhibition” value was -16.7% (inactive).

With `N[C@](CC1c2ccccc2Oc2ccccc21)(C(=O)O)[C@@H]1C[C@@H]1C(=O)O`, the “activity, negative = inhibition” value was -16.4% (inactive).

On to `CN1CCN(C2=Cc3ccccc3Oc3ccc(Cl)cc32)CC1`, for which the AC50 is 3.98 µM (active).

Consider `CNC(=O)[C@@H]1O[C@@H](n2cnc3c(NCc4ccc(N)cc4)ncnc32)[C@@H](O)[C@H]1O`, for which the “activity, negative = inhibition” value was 20.5% (inactive).

In the case of `CC(C)(C)c1nc(SCC(=O)Nc2ccc3c(c2)OCCO3)c2ccccc2n1`, the AC50 was 1.78 µM (active).

In the case of `O=C(O)/C=C\C(=O)Nc1cccc2c1-c1ccccc1C2=O`, the activity, negative = inhibition is 28.6% [at 11.4 µM] (inactive).

For the compound `CC(C)Oc1cccc(-n2c(CCc3c[nH]c4ccc(Br)cc34)nc3ccccc3c2=O)c1`, the “activity, negative = inhibition” value was 9.45% (inactive).

With `O=C(N[C@@H](c1ccccc1)[C@@H]1C[C@H]1C(=O)NCc1ccccn1)OCc1ccccc1`, the AC50 is 7.94 µM (active).

For `CO[C@@H]1COC(=O)CC=C[C@@H](C)[C@@H]2C=C[C@H](O)[C@@H](COC(=O)[C@H](C)NC(=O)CC=C[C@H]1C)O2`, the “activity, negative = inhibition” value is -12.2% [at 11.4 µM] (inactive).

With `O=C1c2cccc3c(Nc4ccccc4Cl)c([N+](=O)[O-])cc(c23)C(=O)N1CCO`, the AC50 was 3.98 µM (active).

On to `CC(C)Cc1nc(N2CCN(C(=O)c3ccccc3)CC2)c(C#N)c2c1CCC2`, for which the AC50 was 2.51 µM (active).

On to `CON1C(=O)C(=O)N(OC)C2CCCCC21` (configuration not stated), for which the “activity, negative = inhibition” value was 24.9% (inactive).

For `C[N+](C)(C)CCOC(N)=O`, the activity, negative = inhibition is 22.8% [at 25.6 µM] (inactive).

Turning to `N#Cc1ccc(OC(=O)c2ccc(N=C(N)N)cc2)cc1`, the activity, negative = inhibition is 14.4% [at 11.4 µM] (inactive).

Turning to `O=C(c1cc(Br)ccc1O)c1cc(Br)ccc1O`, the AC50 is 0.2 µM (active).

Turning to `Cc1cc2c(=O)[nH]c(N)nc2nc1C`, the activity, negative = inhibition is 20.6% [at 11.4 µM] (inactive).

`Cc1cccc(C(=O)O)c1C[C@H]1NCC[C@H]2c3ccccc3N[C@@H]12`: the activity, negative = inhibition was 3.69% [at 11.4 µM] (inactive).

As to `CCOC(=O)c1ccc(-c2ccc(CO)o2)cc1`, the AC50 was 28.2 µM (active).

For `NC(N)=NC(N)=Nc1ccc(S(=O)(=O)O)cc1`, the activity, negative = inhibition is 10.1% [at 11.4 µM] (inactive).

In the case of `COc1ccc(CNc2ccnc(-c3cccc(NS(C)(=O)=O)c3)n2)c(OC)c1`, the AC50 is 15.8 µM (active).

Regarding `COC(=O)c1[nH]c2cc(OC)ccc2c1NC(=O)c1ccc2c(c1)OCO2`, the AC50 is 10 µM (active).

Turning to `O=C1C(=O)c2ccccc2C(O)=C1C(C1=C(O)c2ccccc2C(=O)C1=O)c1ccc(Cl)cc1`, the AC50 was 3.98 µM (active).

For `C[C@H](Nc1ncnc2sc3c(c12)CCC3)C(=O)O`, the “activity, negative = inhibition” value was -27.4% (inactive).

Regarding `O=C(O)Cc1ccc(NC(=O)C2CCCCC2C(=O)O)cc1` (configuration not stated), the “activity, negative = inhibition” value was -12.8% (inactive).

For `Cc1ccc([C@@H](O)c2cnc(C)n2Cc2ccccc2)cc1`, the half-maximal activity concentration (AC50) was 1.26 µM (active).

Regarding `O=C(c1ccc(Cl)c(Cl)c1)c1cc(-c2ccccn2)c(N2CCOCC2)s1`, the AC50 is 7.94 µM (active).

For `COc1cc2c(cc1OC)[C@H](c1ccccc1)CN(C)CC2`, the “activity, negative = inhibition” value is -2.52% (inactive).

As to `CCOC(=O)c1cnc2c(cnn2CC)c1NN=C(C)C`, the “activity, negative = inhibition” value is -4.89% (inactive).

On to `N/C(=N\OC(=O)c1cc(-c2ccccc2)nc2ccccc12)c1ccc(Cl)cc1`, for which the AC50 was 7.94 µM (active).

Turning to `O=C(N/N=C1/C[C@@H](O)[C@@H](O)[C@@H]2[C@@H]3C(=O)N(Cc4ccccc4)C(=O)[C@H]3CC[C@@H]12)OCc1ccccc1`, the activity, negative = inhibition is 9.42% [at 11.4 µM] (inactive).

Take `NCC(=O)Nc1ccccc1`: the activity, negative = inhibition was -29.3% [at 11.4 µM] (inactive).

For the compound `O=C(Oc1ccccc1)N1CCC[C@@]2(CCN(c3ccccn3)C2)C1`, the AC50 is 5.01 µM (active).

For the compound `Cc1ccccc1C(=O)c1cccn1CC(=O)NCc1ccco1`, the AC50 was 11.2 µM (active).

On to `COc1ccc(CCN2C(=O)C(O)=C(C(=O)c3ccco3)C2c2cccs2)cc1OC` (configuration not stated), for which the “activity, negative = inhibition” value is -19.4% (inactive).

For `C=CCNC(=O)c1cccn1-c1ccsc1C(=O)OC`, the “activity, negative = inhibition” value is -9.71% (inactive).

For `Cc1cc2[nH]c(=O)c3ccccc3n2n1`, the “activity, negative = inhibition” value was -22.9% (inactive).

Regarding `CCc1cccc2c(C=C(C#N)C#N)cn(CC(=O)N3CCCC3)c12`, the “activity, negative = inhibition” value is 53.7% (inactive).

Turning to `COc1ccccc1-c1cc(Nc2ccn[nH]2)ncn1`, the AC50 is 6.31 µM (active).

As for `N#Cc1c(N2CCCCC2)nc(N)c2c(N)nc3c(c12)CC(c1ccccc1)O3` (configuration not stated), the half-maximal activity concentration (AC50) was 6.31 µM (active).

Regarding `CCN(CC)C[C@@H](O)c1ccc2ccc3ccccc3c2c1`, the “activity, negative = inhibition” value is -3.19% [at 11.4 µM] (inactive).

Take `CCOC(=O)c1c(NC(=O)c2ccc(S(=O)(=O)N3CCOCC3)cc2)sc2c1CCN(C)C2`: the “activity, negative = inhibition” value was 30.2% (inactive).

Consider `CC(C)(C)NC(=O)C(=O)N/N=C/c1ccc(Br)cc1`, for which the AC50 is 14.1 µM (active).

Consider `Clc1ccc(-c2nnc(-c3ccco3)o2)cc1`, for which the AC50 is 20 µM (active).

`Clc1cccc(CSc2nnc(-c3sccc3-n3cccc3)o2)c1`: the AC50 was 1.58 µM (active).

With `CCOC(=O)c1c(NC(=O)c2ccc(N3CCOCC3)c([N+](=O)[O-])c2)sc(C)c1C`, the “activity, negative = inhibition” value is 2.69% (inactive).

As for `N#Cc1cccc(NC(=O)N2CCC3(CC2)CCN(C(=O)c2csnn2)CC3)c1`, the “activity, negative = inhibition” value is 15.6% (inactive).

Consider `COc1ccc(-c2cc(C(=O)Nc3nc4c(C)cccc4s3)c3ccccc3n2)cc1OC`, for which the AC50 was 2.51 µM (active).

As for `O=C(c1ccco1)N1CCC2(CC1)CN(c1ccccn1)C2`, the “activity, negative = inhibition” value is -14.5% (inactive).

Take `O=C(c1ccco1)N1CCC2(CC1)CCN(c1ccccc1)CC2`: the “activity, negative = inhibition” value is -29.3% (inactive).

For the compound `CN1CCN(c2ncc3nc(-c4cc(F)cc(F)c4)c(=O)n(CCc4ccccc4)c3n2)CC1`, the “activity, negative = inhibition” value was -7.74% (inactive).

On to `CC(C)(CN)CN`, for which the “activity, negative = inhibition” value is 26.4% [at 11.4 µM] (inactive).

For the compound `Cc1noc(C)c1C(=O)N1CCC[C@@]2(CCN(Cc3ccccc3)C2)C1`, the “activity, negative = inhibition” value is -4.3% (inactive).

`COc1cccc(Cn2c(=O)cnc3cnc(N4CCN(C)CC4)nc32)c1`: the “activity, negative = inhibition” value is -43.5% (inactive).

`COC(=O)c1cc2c(ccn2-c2ccc(F)cc2)n1C(C)C`: the AC50 was 2 µM (active).
